# Laboratory results from PubChem BioAssay (NCATS).
# Calls of active or inactive are those of the source. Calls come from the whole dose curve; as a rule, active = well fitted curve in the direction sought with a large enough effect; inconclusive = small, poorly fitted or top-dose-only effect, or another doubt; inactive = no such curve, though single readings can be large or run the other way.
# Experiment: qHTS for compounds that reverse cellular toxicity of Amyloid beta (A-beta) peptide in yeast: LOPAC Validation Assay (AID 720559)
# Conditions: yeast expressing A-beta; series mostly up to 46.1 µM
# Text: The A-beta peptide is produced by the processing of the amyloid precursor protein (APP) by two proteases, beta and gamma secretases. […] A-beta42 is regarded as the most amyloidogenic form due to its hydrophobicity; however, precisely how A-beta42 induces neurotoxicity is unclear. To understand further this biology and its potential therapeutic implications for human neurodegenerative disease, a quantitative high-throughput screen for compounds that reverse the cellular toxicity of the A-beta peptide was developed.
# A yeast based screen was used because it recapitulates the salient feature of protein mis-folding disorder accurately. This cell-based phenotypic screen provides a significant, unbiased advantage by letting the compounds and models inform us which proteins or pathways are most relevant. The ideal chemical candidates would therefore have activity in both our primary yeast and secondary neuronal toxicity assays, as well as in mouse models. They will be valuable tools for dissecting diverse protein homeostasis pathologies and could potentially become the focus for future pre-clinical development. For this […] assay, inhibition of A-beta rescues the toxic effect in the yeast cell, resulting in increase of signals.
# NIH Chemical Genomics Center [NCGC]
# NIH Molecular Libraries Probe Centers Network [MLPCN]
# Assay Submitter (PI): Susan Lindquist, Whitehead Institute, Massachusetts Institute of Technology
# [1] Vassar R,et al (1999). Beta-secretase cleavage of Alzheimer's amyloid precursor protein by the transmembrane aspartic protease BACE. Science. 286: 735-741.
# [2] Yan R, et al (1999). Membrane-anchored aspartyl protease with Alzheimer's disease beta-secretase activity. Nature.
# Two and a half microliter / well of yeast growth medium were dispensed in a 1536 assay plate. Compounds were pinned using the Kalypsys robotic system followed by addition of 2.5 uL / well yeast solution. The assay plates were incubated at 30 C. After 48 hr, the absorbance signal at 600 nm was obtained using the PerkinElmer ViewLux plate reader to assess yeast growth. The data was normalized to the positive control of an equimolar mixture of ferric chloride (FeCl3) and clioquinol and to the negative control DMSO.
row,SMILES,outcome
1,CC(C)(C)NCC(O)c1ccccc1Cl (stereo unspecified),inactive
2,C=C(C)[C@H]1CN[C@H](C(=O)O)[C@H]1CC(=O)O,inactive
3,CC(=O)N1CCN(c2ccc(OC[C@H]3CO[C@](Cn4ccnc4)(c4ccc(Cl)cc4Cl)O3)cc2)CC1,inactive
4,NCCc1ccc(O)cc1,inactive
5,O=c1[nH]oc2c1CCNC2,inactive
6,CCC1(c2ccc(N)cc2)CCC(=O)NC1=O (stereo unspecified),inactive
7,O=C(O)CCCc1ccc(N(CCCl)CCCl)cc1,inactive
8,CC(C)N(CCC(C(N)=O)(c1ccccc1)c1ccccn1)C(C)C (stereo unspecified),inactive
9,Cc1ncsc1CCCl,inactive
10,CN1C(=O)CCS(=O)(=O)C1c1ccc(Cl)cc1 (stereo unspecified),inactive
11,O=C(CCCN1CCC2(CC1)C(=O)NCN2c1ccccc1)c1ccc(F)cc1,inactive
12,CC(C)c1cccc(C(C)C)c1O,inactive
13,O=P1(N(CCCl)CCCl)NCCCO1 (stereo unspecified),inactive
14,COc1ccc2c(c1OC)C(=O)O[C@H]2[C@@H]1c2cc3c(cc2CCN1C)OCO3,inactive
15,CC(NC(C)(C)C)C(=O)c1cccc(Cl)c1 (stereo unspecified),inactive
16,CCCCC/C=C\C/C=C\C/C=C\C/C=C\CCCC(=O)NCC(=O)O,inactive
